# Reference: the supplement of paper PMC6555819
# Tests used:
# Experiment in all cases: PBM binding z-score (relative to random genomic background probes); higher = stronger binding; sequences stand for … in GC…GCGATTGACAGCGTAGAATGAAGG
# [1] = tested on: FXR:RXRa (NR concentration 270 nM, RXRa partner concentration 90 nM)
# Summary of the method: (§1)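 Binding z-scores take random background probes as their reference. They come from custom Agilent 4×180K protein-binding microarrays incubated 1 h with ligand-free nuclear receptor dimers, with antibodies against each partner (one per run) detecting binding. Scanned fluorescence was regression-normalized.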
# [2] = tested on: LXRa:RXRa (NR concentration 270 nM, RXRa partner concentration 90 nM)
# Summary of the method: as §1
# [3] = tested on: LXRa homodimer (NR concentration 270 nM)
# Summary of the method: as §1
# [4] = tested on: LXRb:RXRa (NR concentration 270 nM, RXRa partner concentration 90 nM)
# Summary of the method: as §1
# [5] = tested on: LXRb homodimer (NR concentration 270 nM)
# Summary of the method: as §1
# [6] = tested on: PPARa:RXRa (NR concentration 270 nM, RXRa partner concentration 90 nM)
# Summary of the method: as §1
# [7] = tested on: PPARg:RXRa (NR concentration 180 nM, RXRa partner concentration 90 nM)
# Summary of the method: as §1
# [8] = tested on: PPARg:RXRa 270nM:90nM, anti-RXR (NR concentration 270 nM, RXRa partner concentration 90 nM)
# Summary of the method: as §1
# [9] = tested on: PPARg:RXRa 30nM:10nM, anti-RXR (NR concentration 30 nM, RXRa partner concentration 10 nM)
# Summary of the method: as §1
# [10] = tested on: PPARg:RXRa 90nM:30nM, anti-RXR (NR concentration 90 nM, RXRa partner concentration 30 nM)
# Summary of the method: as §1
Sequence,PBM binding z-score [1],PBM binding z-score [2],PBM binding z-score [3],PBM binding z-score [4],PBM binding z-score [5],PBM binding z-score [6],PBM binding z-score [7],PBM binding z-score [8],PBM binding z-score [9],PBM binding z-score [10]
CAAACTAGGACACGAAAGGTCAAAGTCGAATGAC,5.33,5.73,6.38,5.43,1.98,5.8,6.54,6.27,3.92,5.63
CCTAGCAGGCCAATCTGAGTCACTCAAGGCTTGA,-0.524,-0.573,-0.759,-0.644,-0.64,-0.513,-0.183,-0.961,-0.966,-1.25
AGTCAAAGTTCATCTAGGTAACGTACGATATGCT,6.96,6.13,5.65,3.91,1.59,5.05,6.7,6.46,3.66,5.86
GATACAGGGTCAAGGCCAGAGGACGCGTATTGAT,6.78,4.13,-0.101,3.54,-0.0333,5.49,6.03,5.55,2.01,4.12
ACTAGTTGGTCAGTTGAGGTCACACACAATTCGG,3.26,3.93,3.56,3.58,0.939,4.12,2.13,2.59,0.914,1.69
CACCCTAGGTCAGGGCCAGTATAGGAGGAACGTT,1.9,2.6,0.74,1.2,-0.00593,2.24,1.36,1.08,-0.0218,0.354
GTACCAAGGTGAATAGGTCGTTGAAGAGTAGGCG,1.03,0.815,0.077,0.828,-0.492,2.34,1.56,2.06,0.379,1.17
ATACCAAGGTGATCGTGAGGTCGTTGTTACTAAC,1.57,1.11,0.763,1.32,0.361,1.47,0.364,0.56,-0.301,0.535
TCATATAGGTAATTCAGGTGAAAGTCGGCATCTA,1.4,1.17,0.456,1.25,0.393,1.87,1.09,2.58,4.33,3.59
CCTACTGGGCCATCATGTCATTGATATCAACGTT,-0.0902,-0.142,-0.139,0.0528,-0.132,0.932,1.49,2.01,0.718,1.35
TAGTCTAGGTCAGATCGGGCCAGTATACGCTATA,1.81,1.91,0.186,1.13,1.4,2.38,2.36,2.4,0.965,1.92
GCTCGGAGGGCAAGGTCAGAGCTTTGTCCGTAGA,2.16,2.05,-0.485,1.26,-1.03,3,1.23,2,-0.62,0.771
GTAACGAGGGCAAAGTTGATAGCATCTGTCGACG,1.48,1.29,-0.238,1.17,0.169,4.2,7.58,7.24,6.77,7.65
ATTGAAAGGTCGAGGTGAGTATAGAGAAAGGGAA,4.46,3.8,0.427,2.93,1.15,4.7,4.5,3.84,1.72,3.01
ATATGTAGGTTACATCCGGGTCACTCAGGCTATG,2.08,3.86,1.09,2.75,0.682,4.31,6.07,5.17,2.68,4.31
TCGAGTAGGTTAGTCGGGGCATTCATCCAACATA,0.0168,-0.035,0.0686,0.86,-0.262,0.795,0.0659,0.755,1.55,0.83
TGTCAAAGTTCAAAGGTAACGTAGGTATCCACAC,6.64,6.44,4.15,4.46,1.58,5.79,8.31,7.65,4.86,7.25
CTACCAAGGTGAACAAGGCCGTTGATTACTATTC,0.303,0.209,-0.224,0.646,-0.622,1.25,0.647,0.527,-0.248,0.152
TCTCGGAGGAGACGAAAGGTCAGAGCTCGACATC,2.04,2.95,1.15,2.59,-0.403,3.49,3.2,5.01,3.66,4.7
GATACAGGGTCAGCTAGAGGCCAGAGAATGGAAA,4.74,2.83,-0.346,2.73,-0.535,4.65,3.8,3.53,1.08,2.59
CCGACTGGGGCAAGGTTATCATAACGCACAGCCA,0.246,0.372,-0.203,0.586,-1.17,1.56,2.69,3.04,0.861,2.36
TCGAGTAGGTTACCAATGGGGCACTCAGCTTTCT,-0.431,0.466,-1.03,0.379,-0.732,0.966,0.351,1.39,1.09,1.15
CAGCCGAGGTCAGGGCCAGTATAGGAGGAACGTT,6.57,3.98,-0.152,3.28,-0.519,5.6,5.04,4.49,1.2,3.28
ATCGAAAGGTCGTGTGGTGAGTATACAGAAAGGC,4.91,4.22,0.724,3.43,1.53,4.84,3.01,3.37,1.38,2.57
CCTATTAGTTGACCATAAGGGCAACAGAAGCTCG,0.832,0.536,0.381,0.601,0.473,0.814,0.639,0.432,0.111,0.284

Sequence,PBM binding z-score [1],PBM binding z-score [2],PBM binding z-score [3],PBM binding z-score [4],PBM binding z-score [5],PBM binding z-score [6],PBM binding z-score [7],PBM binding z-score [8],PBM binding z-score [9],PBM binding z-score [10]
TCTGGTTGGTCAAAGGTCACACACTCGAAATGCG,6.33,5.91,4.59,5.75,2.86,6.43,10.3,9.3,8.98,10.5
TGTTAAAGTTCAAAGGTAACGTAAGTATCCACAC,6.98,6.1,5.38,4.53,2.3,5.47,7.2,6.84,4.03,6.36
AATACCGGGTCATCGTAGGCCAGAGTACGCACAG,6.17,5.51,1.68,3.93,0.968,5.4,5.83,5.07,2.01,3.89
AGAATGAGGTTATACGAAGATCAGGGAAGAAAGT,2.26,1.67,-0.199,1.54,-0.139,3.25,1.68,1.8,0.749,1.51
ATATGTAGGTTAGCTGGGGTCATCCAGACTAGGC,4.52,5.5,2.24,4.39,0.905,5.22,5.73,5.6,2.9,4.8
GGAACGAGGGCATGCGAGTTGATAGCATGGCGAT,0.758,0.468,-0.615,-0.143,-1.37,1.35,0.979,0.516,-0.248,0.117
GCATATAGTTAATACAAGGTGAAAGTCCGATTGT,0.799,0.553,0.623,0.44,-0.202,0.488,0.801,0.639,0.496,0.653
TCTTGTAGCTCAATAGAGGTTAAGAAAGTGCGCT,0.285,3.13,0.267,1.49,-0.618,1.52,-0.424,0.893,1.96,1.41
GCGTGTAGATCAAGGTTAAGAAAGACTAAGCTAA,0.359,0.939,-0.369,0.539,-0.757,1.28,0.0821,0.373,-0.0969,0.289
TCATATAGGTAAAGATGAAAGTCGAACGATATGA,0.255,0.326,-0.224,0.183,-0.264,0.972,1.38,2.08,3.79,3.02
CCATACAGGTGAGAAGGTAACTCAGCCTCGATTA,0.317,0.251,0.308,0.309,-0.0623,1.01,1.03,1.68,0.288,1.26
CAAACTAGGACAAGGTCAAAGTCGGTTTGTGCCA,4.54,4.18,2.08,3.48,0.526,5.05,5.5,5.41,3.12,4.9
CCGACTGGGGCAGAAAGGTTACGATACCATCCGG,0.702,0.832,-0.247,1.01,-0.887,2.34,2.25,3.05,0.964,2.25
ACTATTAGTTGAGACGAGGGCAACAGATAGGTTG,0.212,-0.0273,-0.073,0.0186,0.272,0.442,0.846,-0.171,0.0997,-0.129
ACAGACTGGTGATGAAGGTAACTCAGGCTATCAT,-0.533,-0.452,-0.433,-0.663,-0.582,-0.594,0.512,0.104,-0.179,-0.158
TTACCAAAGTGAAGGTCGTTGATCCCTCTGTAGA,2.06,2.07,-0.0239,1.33,-0.489,1.15,-0.21,0.882,0.58,0.768
TAGCCTAGGTCATGCGGGCCGGTATAGTGTCGGC,4.25,3.22,0.206,1.43,-0.202,3.19,1.89,2.45,0.149,1.79
CAAACTAGGTTACGAAAGGTCAAAGTCGAATGAC,5.93,8.59,8.28,7.69,2.88,6.1,8.03,7.02,4.81,6.47
TCTTGTAGATAAACAGGAGGTTAAGAAAGATCGA,0.162,1.13,0.276,1.01,-0.398,1.27,0.346,1.3,2.82,1.89
TCATATAGGTAAAGGTGAGAGTCGAACGATATGA,0.752,0.731,-0.322,1.01,-0.291,2.5,3.11,4.06,4.06,3.83
ATCTCTAGGTAATCAAGTTCAGTGAATGCCGAAC,0.473,1.01,1.61,0.658,0.711,1.01,0.317,1.19,0.611,1.19
CCTAGCAGGCCAATCTGCGTCACTCAAGGCTTGA,-0.461,-0.378,-0.462,-0.429,-0.0755,-0.332,-0.41,-1.08,-1.19,-1.21
CGAACTAGGCCAGAACAGGACAGTGAAGGATGAT,-0.345,-0.433,-0.144,-0.816,-0.951,0.499,1.22,0.225,0.233,0.37
TGAATGAGCTTATAAGATCAGGGAACGTTGCAAA,-0.538,-0.891,-0.553,-0.584,-0.76,-0.485,-0.117,-0.382,0.0852,-0.46
